Screening data from PubChem.
Sa RN4220 lethal: S. aureus RN4220 growth inhibition; OD600, 16 h; 330,000 compounds, 0.33% hits; inhibition, % (test concentration not listed); in the data active = inhibition above about 85%
PrPC TRFRET: reduces human prion protein on the cell surface. P04156. cell surface PrPC, TR-FRET read-out. inhibition, % at 13.8 µM. 370,000 compounds, 0.43% hits. AID 720596; in the data active = inhibition above about 24%
ugtP null kill: compounds lethal to S. aureus RN4220 ugtP deletion mutant; OD600 growth, 16 h; growth inhibition, % (concentration not given with the values); 330,000 compounds, 0.54% hits; AID 1259309; in the data active = growth inhibition above about 68%
BJeLR lethal: BJeLR cell viability loss; BJeLR (HRASV12) viability, CellTiter-Glo ATP luminescence, 48 h; inhibition, % (test concentration not listed); 300,000 compounds, 0.17% hits; AID 1554; in the data active = inhibition above about 50%
Each line names hits and unclear results; the compound was inactive in the other large screens. Hits are enriched below; roughly 0.95% of the tested compounds scored in any of these assays.

CCc1nnc(NS(=O)(=O)c2ccc(NC(=S)NC(=O)c3cccnc3)cc2)s1	none
CC(=O)O/C(=C1\CC2C3CC=C4CC(OC(C)=O)CCC4(C)C3CCC2(C)C1=O)C(F)(F)F (configuration not stated)	Sa RN4220 lethal 100, ugtP null kill 100 (no result: BJeLR lethal)
O=S(=O)(NC1CC(NS(=O)(=O)OCC(Cl)(Cl)Cl)C2CCCCC12)OCC(Cl)(Cl)Cl (configuration not stated)	Sa RN4220 lethal 101, ugtP null kill 95 (no result: PrPC TRFRET)
Cc1ccccc1/C=N/Nc1nc2ccccc2[nH]1	none (no result: Sa RN4220 lethal, ugtP null kill)
CC1(C)S[C@@H]2[C@H](NC(=O)COc3ccccc3)C(=O)N2C1C(=O)OCC1CCCCC1 (some centres not stated)	Sa RN4220 lethal 99, ugtP null kill 100
O=C(NN=Cc1cc(Cl)c(O)c(Cl)c1)c1cc2c(ccc3ccccc32)o1	none (no result: PrPC TRFRET, BJeLR lethal)
CC(C)CC(=O)NC(=S)Nc1ccc(S(=O)(=O)N2CCN(C)CC2)cc1	ugtP null kill 86
CCC(C)=NN1C(=O)c2ccccc2NC1(C)CC (configuration not stated)	none (no result: PrPC TRFRET, BJeLR lethal)
O=C1C=CC2(C=C1)O[C@H](Cc1ccccc1)[C@@H](Cc1ccccc1)O2	PrPC TRFRET 89 (no result: Sa RN4220 lethal, ugtP null kill, BJeLR lethal)
CCCc1ccc(-c2cc(C(=O)NN=Cc3ccc([N+](=O)[O-])o3)c3ccccc3n2)cc1	Sa RN4220 lethal 108, ugtP null kill 99 (no result: PrPC TRFRET, BJeLR lethal)
COc1ccc(/C=N/Nc2cc(C)nc3c(C)cccc23)cc1	none (no result: Sa RN4220 lethal, ugtP null kill)
COc1ccc(C=NN2CCOCC2)cc1COc1ccc(Cl)cc1	none (no result: PrPC TRFRET, BJeLR lethal)
O=C(Nc1ccccc1Cc1ccccc1)c1ccccc1NS(=O)(=O)c1ccc(Cl)s1	none (no result: Sa RN4220 lethal, ugtP null kill)
CN(C)CCn1nnnc1SCC1=C(C(=O)O)N2C(=O)[C@@H](NC(=O)Cc3csc(N)n3)[C@H]2SC1	none (no result: Sa RN4220 lethal, ugtP null kill, BJeLR lethal)
O=S(=O)(NC1CCCCCCC1)OCC(Cl)(Cl)Cl	none
CC(C)C[C@@H]1CN=C(N)N1C[C@@H]1CCCN1C[C@@H](C(C)C)N1C[C@@H](Cc2ccccc2)N(CCc2ccc(Cl)c(Cl)c2)C1=N	Sa RN4220 lethal 99, ugtP null kill 100 (no result: BJeLR lethal)
CC(C)CCCC(C)C1CCC2C3C(=O)C=C4CC(O)CC[C@]4(C)C3CC[C@]12C (some centres not stated)	none (no result: PrPC TRFRET, BJeLR lethal)
N/C(=N\N=Cc1ccc(Br)cc1)NN=Cc1ccc(Br)cc1	Sa RN4220 lethal 101, ugtP null kill 100 (no result: PrPC TRFRET, BJeLR lethal)
CCn1nc(C)cc1-c1nnc(Sc2ncc([N+](=O)[O-])s2)n1C	ugtP null kill 91
COc1c(N2CCN(C(=S)NCc3ccccc3)C(C)C2)c(F)cc2c(=O)c(C(=O)O)cn(C3CC3)c12 (configuration not stated)	Sa RN4220 lethal 100, ugtP null kill 100
Cc1cc2ncn(N=Cc3ccc([N+](=O)[O-])o3)c2cc1C	Sa RN4220 lethal 100, ugtP null kill 101 (no result: PrPC TRFRET, BJeLR lethal)
COc1ccccc1C(=O)Nc1ccccc1SC(=O)c1ccccc1OC	ugtP null kill 89
O=C1Nc2ccccc2C1Cc1ccccc1 (configuration not stated)	none
COc1ccc(C2CC2C(C)=NOC(=O)c2cccs2)cc1 (configuration not stated)	none (no result: PrPC TRFRET, BJeLR lethal)
NC(CO)c1nnc(C(Cc2ccc(O)cc2)NC(=O)C2CCNCC2)o1 (configuration not stated)	none (no result: PrPC TRFRET, BJeLR lethal)
COc1ccc([N+](=O)[O-])c(S(=O)(=O)c2ccc(Cl)cc2)n1	Sa RN4220 lethal 100, ugtP null kill 100
Cc1ccc(NC(=O)C2SC(=Nc3ccccc3)C(C(=O)Nc3ccc(Cl)cc3)=C2N)cc1 (configuration not stated)	none (no result: PrPC TRFRET, BJeLR lethal)
Cc1cc(N2CCCCC2)nc(-c2ccc(Br)cc2)n1	ugtP null kill 87
O=C(Nc1ccc(OCC(F)(F)C(F)F)c(C(F)(F)F)c1)c1ccccc1	none
COc1ccc(CNC(=O)C(c2ccncc2)N(C(=O)Cc2cccs2)c2ccccc2)cc1 (configuration not stated)	none (no result: BJeLR lethal)
CCOc1ccc(-c2cc(C(=O)NCCCn3ccnc3)c3ccccc3n2)cc1	none
CCn1cc(C(=O)O)c(=O)c2cc(F)c(N3CCN(C(=S)NC(=O)c4ccccc4Cl)CC3)cc21	Sa RN4220 lethal 100, ugtP null kill 100
O=C(NN=Cc1ccc([N+](=O)[O-])o1)c1cc2c(ccc3ccccc32)o1	Sa RN4220 lethal 98, ugtP null kill 99 (no result: PrPC TRFRET, BJeLR lethal)
CC(=O)OCC1=C(C(=O)O)N2C(=O)C(NC(=O)CCn3nc(C)c(Cl)c3C)C2SC1 (configuration not stated)	Sa RN4220 lethal 99, ugtP null kill 99
COc1ccc(C=CC(=O)Nc2ccccc2C(=O)O)cc1OC	none (no result: PrPC TRFRET, BJeLR lethal)
COc1ccc(Br)cc1CNC(=O)Nc1cccs1	Sa RN4220 lethal 91, ugtP null kill 87
Cc1cc(C(=O)NNC(=O)Nc2ccc(Cl)cc2)no1	none
CCOc1ccc(CC(=O)Nc2ccc(NC(=O)c3ccco3)cc2)cc1OCC	BJeLR lethal 82
CC(=O)Nc1cccc(C(=O)/C=C/c2ccc(/C=C/C(=O)c3cccc(NC(C)=O)c3)cc2)c1	BJeLR lethal 81 (no result: Sa RN4220 lethal, ugtP null kill)
Cc1ccc(CN(CC(=O)NN=Cc2ccco2)S(=O)(=O)c2ccc(C)cc2)cc1	none (no result: PrPC TRFRET, BJeLR lethal)
CCn1cc(C(=O)O)c(=O)c2cc(F)c(N3CCN(C(=S)NC(=O)c4cc(OC)cc(OC)c4)CC3)cc21	Sa RN4220 lethal 100, ugtP null kill 99
Cc1ccc2nc(NN=Cc3ccc([N+](=O)[O-])o3)nc(-c3ccccc3)c2c1	Sa RN4220 lethal 99, ugtP null kill 100 (no result: PrPC TRFRET, BJeLR lethal)
O=C(NN=Cc1cc(Br)ccc1O)c1cccc(N2CCCC2=O)c1	none (no result: PrPC TRFRET, BJeLR lethal)
C=C1C(=O)c2sccc2C(c2ccc(OC)c(OC)c2)C1COC(C)=O (configuration not stated)	PrPC TRFRET 96 (no result: Sa RN4220 lethal, ugtP null kill, BJeLR lethal)
COc1ccc(C(=O)Nc2ccc(C)cc2C(=O)c2ccccc2)cc1	none
CCn1cc(C(=O)NCc2ccccc2)c(=O)c2cc(F)c(N3CCN(C(=O)c4ccco4)CC3)cc21	none
O=C(Nc1ccccc1)c1ccccc1NS(=O)(=O)c1ccc(Cl)s1	Sa RN4220 lethal 87, ugtP null kill 92
Nc1ccc2nc(-c3ccccc3)c(-c3ccccc3)nc2c1	none (no result: Sa RN4220 lethal, ugtP null kill)
Cc1ccsc1C=NNC(=O)Cc1cc(=O)[nH][nH]1	none (no result: PrPC TRFRET, BJeLR lethal)
C#CCNC(=O)C1=CC(C)CC(OCc2ccc(CO)cc2)O1 (configuration not stated)	none (no result: PrPC TRFRET, BJeLR lethal)
Nc1ncnc2c(C3OC(CO)C(O)C3O)scc12 (configuration not stated)	PrPC TRFRET 55 (no result: Sa RN4220 lethal, ugtP null kill, BJeLR lethal)
CC(=O)c1ccc(NC(=S)Nc2ccc(Br)c(Cl)c2)cc1	Sa RN4220 lethal 100, ugtP null kill 100
C[C@@H]1CCN(C2CC2)S(=O)(=O)c2ccc(N3CC[C@H](O)C3)cc2O1	none (no result: Sa RN4220 lethal, ugtP null kill, BJeLR lethal)
O=C(Cc1cccs1)NC1CCCCN(Cc2cccc(Cl)c2)C1=O (configuration not stated)	none (no result: Sa RN4220 lethal, ugtP null kill, BJeLR lethal)
CC1(C)S[C@@H]2[C@H](NC(=O)COc3ccccc3)C(=O)N2C1C(=O)OCc1cc2ccccc2n1S(=O)(=O)c1ccccc1 (some centres not stated)	none (no result: Sa RN4220 lethal, PrPC TRFRET, ugtP null kill)
Cc1oc2cc(Br)c(O)c(Br)c2c1-c1ccccc1	ugtP null kill 87 (no result: PrPC TRFRET)
NC(=NCCCCCCN=C(N)N=C(N)Nc1ccc(Cl)cc1)N=C(N)Nc1ccc(Cl)cc1	Sa RN4220 lethal 100, ugtP null kill 100 (no result: PrPC TRFRET, BJeLR lethal)
CCOC(=O)c1sc(N=Cc2ccc(O)cc2O)cc1C	none (no result: PrPC TRFRET, BJeLR lethal)
CC=C1COC(C(=O)NCc2ccccc2)(C(F)(F)F)C=C1C=C1CCCCC1 (configuration not stated)	none (no result: PrPC TRFRET, BJeLR lethal)
Cc1cc(C)c(O)c(CN(C)Cc2cc(Cl)cc(Cl)c2O)c1	Sa RN4220 lethal 100, ugtP null kill 86 (no result: BJeLR lethal)
CC(C)CC(=O)NC(=S)Nc1ccc(S(=O)(=O)Nc2nccs2)cc1	ugtP null kill 92
COc1ccc(C(=O)Cn2nc(CNc3ccc(Br)cc3)[n+]3c2CCCCC3)cc1	Sa RN4220 lethal 99, ugtP null kill 98
